# Shown is part of a subset that was picked to be rich in the strongest signals.
# Experiments:
# Experiment in all cases: glycan array binding signal (z-score within array); higher = stronger binding
# Details in all cases: glycan notation: IUPAC condensed, linker removed
# [1] = target: Fuc(a1-2)Gal(b1-3)GlcNAc(b1-2)Man(a1-3)[Fuc(a1-2)Gal(b1-3)GlcNAc(b1-2)Man(a1-6)]Man(b1-4)GlcNAc(b1-4)GlcNAc
# In short: (§1)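 The Consortium for Functional Glycomics database supplied 3228 glycan arrays, of which those lacking an available protein sequence were dropped. The binding signal, a within-array Z-score, was averaged across arrays of the same protein sequence and across linkers. Negative scores can be read as non-binding.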
# [2] = target: Fuc(a1-2)Gal(b1-3)GlcNAc(b1-3)[Gal(b1-4)GlcNAc(b1-6)]Gal(b1-4)Glc
# In short: as §1
# [3] = target: Fuc(a1-2)Gal(b1-3)[Fuc(a1-4)]GlcNAc
# In short: as §1
# [4] = target: Fuc(a1-2)Gal(b1-4)GlcNAc(b1-3)Gal(b1-4)GlcNAc(b1-2)Man(a1-3)[Fuc(a1-2)Gal(b1-4)GlcNAc(b1-3)Gal(b1-4)GlcNAc(b1-2)Man(a1-6)]Man(b1-4)GlcNAc(b1-4)GlcNAc
# In short: as §1
# [5] = target: Fuc(a1-2)Gal(b1-4)GlcNAc(b1-3)[Fuc(a1-2)Gal(b1-4)GlcNAc(b1-6)]GalNAc
# In short: as §1
# [6] = target: Fuc(a1-2)[Gal(a1-3)]Gal(b1-4)GlcNAc
# In short: as §1
# [7] = target: Fuc(a1-2)[Gal(a1-4)]Gal(b1-4)GlcNAc
# In short: as §1
# [8] = target: Fuc(a1-2)[GalNAc(a1-3)]Gal
# In short: as §1
# [9] = target: Fuc(a1-2)[GalNAc(a1-3)]Gal(b1-4)GlcNAc(b1-2)Man(a1-3)[Fuc(a1-2)[GalNAc(a1-3)]Gal(b1-4)GlcNAc(b1-2)Man(a1-6)]Man(b1-4)GlcNAc(b1-4)[Fuc(a1-6)]GlcNAc
# In short: as §1
# [10] = target: Fuc(a1-2)[GalNAc(a1-3)]Gal(b1-4)GlcNAc(b1-6)GalNAc
# In short: as §1
# [11] = target: Fuc(a1-2)[GalNAc(a1-3)]Gal(b1-4)[Fuc(a1-3)]GlcNAc(b1-3)GalNAc
# In short: as §1
# [12] = target: Fuc(a1-3)[Gal(b1-4)]GlcNAc6S
# In short: as §1
# [13] = target: Gal(a1-3)Gal(b1-4)GlcNAc(b1-2)Man
# In short: as §1
# [14] = target: Gal(a1-3)Gal(b1-4)GlcNAc(b1-2)Man(a1-3)[Gal(a1-3)Gal(b1-4)GlcNAc(b1-2)Man(a1-6)]Man(b1-4)GlcNAc(b1-4)GlcNAc
# In short: as §1
# [15] = target: Gal(a1-3)Gal(b1-4)GlcNAc(b1-3)GalNAc
# In short: as §1
# [16] = target: Gal(a1-3)[Gal(a1-4)]Gal(b1-4)GlcNAc
# In short: as §1
# [17] = target: Gal(a1-4)Gal(b1-3)GlcNAc(b1-2)Man(a1-3)[Gal(a1-4)Gal(b1-3)GlcNAc(b1-2)Man(a1-6)]Man(b1-4)GlcNAc(b1-4)GlcNAc
# In short: as §1
# Gal(a1-4)Gal(b1-4)GlcNAc = target: Gal(a1-4)Gal(b1-4)GlcNAc
# In short: as §1
# [18] = target: Gal(a1-4)Gal(b1-4)GlcNAc(b1-2)Man(a1-3)[Gal(a1-4)Gal(b1-4)GlcNAc(b1-2)Man(a1-6)]Man(b1-4)GlcNAc(b1-4)GlcNAc
# In short: as §1
# [19] = target: Gal(a1-4)Gal(b1-4)GlcNAc(b1-3)Gal(b1-4)Glc
# In short: as §1
# Gal(b1-3)Gal(b1-4)GlcNAc = target: Gal(b1-3)Gal(b1-4)GlcNAc
# In short: as §1
# [20] = target: Gal(b1-3)GalNAc(a1-3)[Fuc(a1-2)]Gal(b1-4)Glc
# In short: as §1
# [21] = target: Gal(b1-3)GalNAc(a1-3)[Fuc(a1-2)]Gal(b1-4)GlcNAc
# In short: as §1
# [22] = target: Gal(b1-3)GlcNAc(a1-3)Gal(b1-4)GlcNAc
# In short: as §1
# [23] = target: Gal(b1-3)GlcNAc(a1-6)Gal(b1-4)GlcNAc
# In short: as §1
# [24] = target: Gal(b1-3)GlcNAc(b1-2)[Gal(b1-3)GlcNAc(b1-6)]Man(a1-6)[Gal(b1-3)GlcNAc(b1-2)Man(a1-3)]Man(b1-4)GlcNAc(b1-4)GlcNAc
# In short: as §1
# [25] = target: Gal(b1-3)GlcNAc(b1-6)Gal(b1-4)GlcNAc
# In short: as §1
# [26] = target: Gal(b1-3)[Neu5Ac(a2-6)]GalNAc
# In short: as §1
# Gal(b1-4)GlcNAc(b1-2)Man = target: Gal(b1-4)GlcNAc(b1-2)Man
# In short: as §1
# [27] = target: Gal(b1-4)GlcNAc(b1-2)[Gal(b1-4)GlcNAc(b1-4)]Man(a1-3)[Gal(b1-4)GlcNAc(b1-2)[Gal(b1-4)GlcNAc(b1-6)]Man(a1-6)]Man(b1-4)GlcNAc(b1-4)GlcNAc
# In short: as §1
# [28] = target: Gal(b1-4)GlcNAc(b1-3)Gal(b1-4)GlcNAc(b1-3)Gal(b1-4)GlcNAc(b1-2)[Gal(b1-4)GlcNAc(b1-3)Gal(b1-4)GlcNAc(b1-3)Gal(b1-4)GlcNAc(b1-6)]Man(a1-6)[Gal(b1-4)GlcNAc(b1-3)Gal(b1-4)GlcNAc(b1-3)Gal(b1-4)GlcNAc(b1-2)Man(a1-3)]Man(b1-4)GlcNAc(b1-4)[Fuc(a1-6)]GlcNAc
# In short: as §1
# [29] = target: Gal(b1-4)GlcNAc(b1-3)Gal(b1-4)GlcNAc(b1-3)Gal(b1-4)GlcNAc(b1-3)Gal(b1-4)GlcNAc(b1-3)Gal(b1-4)GlcNAc(b1-2)Man(a1-3)[Gal(b1-4)GlcNAc(b1-3)Gal(b1-4)GlcNAc(b1-3)Gal(b1-4)GlcNAc(b1-3)Gal(b1-4)GlcNAc(b1-3)Gal(b1-4)GlcNAc(b1-2)Man(a1-6)]Man(b1-4)GlcNAc(b1-4)GlcNAc
# In short: as §1
# [30] = target: Gal(b1-4)GlcNAc(b1-3)Gal(b1-4)GlcNAc(b1-3)Gal(b1-4)GlcNAc(b1-3)Gal(b1-4)GlcNAc(b1-3)Gal(b1-4)GlcNAc(b1-2)[Gal(b1-4)GlcNAc(b1-3)Gal(b1-4)GlcNAc(b1-3)Gal(b1-4)GlcNAc(b1-3)Gal(b1-4)GlcNAc(b1-3)Gal(b1-4)GlcNAc(b1-6)]Man(a1-6)[Gal(b1-4)GlcNAc(b1-3)Gal(b1-4)GlcNAc(b1-3)Gal(b1-4)GlcNAc(b1-3)Gal(b1-4)GlcNAc(b1-3)Gal(b1-4)GlcNAc(b1-2)Man(a1-3)]Man(b1-4)GlcNAc(b1-4)[Fuc(a1-6)]GlcNAc
# In short: as §1
# Gal6S(b1-4)Glc = target: Gal6S(b1-4)Glc
# In short: as §1
# [31] = target: GalNAc(b1-3)Gal(a1-4)Gal(b1-4)GlcNAc(b1-3)Gal(b1-4)Glc
# In short: as §1
# GalNAc6S(b1-4)GlcNAc = target: GalNAc6S(b1-4)GlcNAc
# In short: as §1
# [32] = target: GlcA3S(b1-3)Gal(b1-4)GlcNAc(b1-3)Gal(b1-4)Glc
# In short: as §1
# [33] = target: GlcNAc(a1-6)Gal(b1-4)GlcNAc
# In short: as §1
# [34] = target: GlcNAc(b1-2)[GlcNAc(b1-4)]Man(a1-3)[GlcNAc(b1-4)][GlcNAc(b1-2)Man(a1-6)]Man(b1-4)GlcNAc(b1-4)GlcNAc
# In short: as §1
# GlcNAc(b1-3)Fuc = target: GlcNAc(b1-3)Fuc
# In short: as §1
# [35] = target: GlcNAc(b1-3)Gal(b1-4)GlcNAc(b1-3)Gal(b1-4)GlcNAc(b1-3)Gal(b1-4)GlcNAc(b1-3)Gal(b1-4)GlcNAc(b1-2)Man(a1-3)[GlcNAc(b1-3)Gal(b1-4)GlcNAc(b1-3)Gal(b1-4)GlcNAc(b1-3)Gal(b1-4)GlcNAc(b1-3)Gal(b1-4)GlcNAc(b1-2)Man(a1-6)]Man(b1-4)GlcNAc(b1-4)[Fuc(a1-6)]GlcNAc
# In short: as §1
# [36] = target: GlcNAc(b1-3)[GlcNAc(b1-4)][GlcNAc(b1-6)]GlcNAc
# In short: as §1
# [37] = target: Neu5Ac(a2-3)Gal(b1-3)GlcNAc(b1-2)Man(a1-3)[Neu5Ac(a2-3)Gal(b1-3)GlcNAc(b1-2)Man(a1-6)]Man(b1-4)GlcNAc(b1-4)GlcNAc
# In short: as §1
# [38] = target: Neu5Ac(a2-3)Gal(b1-3)GlcNAc(b1-3)GalNAc
# In short: as §1
# [39] = target: Neu5Ac(a2-3)Gal(b1-4)GlcNAc(b1-2)[Neu5Ac(a2-3)Gal(b1-4)GlcNAc(b1-4)]Man(a1-3)[GlcNAc(b1-4)][Neu5Ac(a2-3)Gal(b1-4)GlcNAc(b1-2)[Neu5Ac(a2-3)Gal(b1-4)GlcNAc(b1-6)]Man(a1-6)]Man(b1-4)GlcNAc(b1-4)GlcNAc
# In short: as §1
# [40] = target: Neu5Ac(a2-3)Gal(b1-4)GlcNAc(b1-3)[Neu5Ac(a2-3)Gal(b1-4)GlcNAc(b1-6)]GalNAc
# In short: as §1
# [41] = target: Neu5Ac(a2-3)Gal(b1-4)GlcNAc(b1-6)[Neu5Ac(a2-3)Gal(b1-3)]GalNAc
# In short: as §1
# [42] = target: Neu5Ac(a2-3)Gal(b1-4)GlcNAc6S
# In short: as §1
# [43] = target: Neu5Ac(a2-6)Gal(b1-4)GlcNAc(b1-2)Man(a1-6)[Man(a1-3)]Man(b1-4)GlcNAc(b1-4)GlcNAc
# In short: as §1
# [44] = target: Neu5Ac(a2-8)Neu5Ac(a2-3)[GalNAc(b1-4)]Gal(b1-4)Glc
# In short: as §1
binder,measurement,setting,value
"CGL (Crenomytilus grayanus), H2FH31 (protein) MTTFLIKHKASGKFLHPYGGSSNPANNTKLVLHSDIHERMYFQFDVVDERWGYIKHVASGKIVHPYGGQANPPNETNMVLHQDRHDRALFAMDFFNDNIMHKGGKYIHPKGGSPNPPNNTETVIHGDKHAAMEFIFVSPKNKDKRVLVYA",glycan array binding signal (z-score),[1],-0.195
same,glycan array binding signal (z-score),[2],-0.054
same,glycan array binding signal (z-score),[3],-0.372
same,glycan array binding signal (z-score),[4],0.855
same,glycan array binding signal (z-score),[5],-0.067
same,glycan array binding signal (z-score),[6],-0.063
same,glycan array binding signal (z-score),[7],4.38
same,glycan array binding signal (z-score),[8],-0.106
same,glycan array binding signal (z-score),[9],-0.23
same,glycan array binding signal (z-score),[10],-0.096
same,glycan array binding signal (z-score),[11],-0.217
same,glycan array binding signal (z-score),[12],-0.324
same,glycan array binding signal (z-score),[13],1.69
same,glycan array binding signal (z-score),[14],5.84
same,glycan array binding signal (z-score),[15],3.54
same,glycan array binding signal (z-score),[16],3.32
same,glycan array binding signal (z-score),[17],4.07
same,glycan array binding signal (z-score),Gal(a1-4)Gal(b1-4)GlcNAc,3.63
same,glycan array binding signal (z-score),[18],8.66
same,glycan array binding signal (z-score),[19],4.55
same,glycan array binding signal (z-score),Gal(b1-3)Gal(b1-4)GlcNAc,-0.077
same,glycan array binding signal (z-score),[20],-0.352
same,glycan array binding signal (z-score),[21],-0.341
same,glycan array binding signal (z-score),[22],0.396
same,glycan array binding signal (z-score),[23],0.803
same,glycan array binding signal (z-score),[24],1.87
same,glycan array binding signal (z-score),[25],0.949
same,glycan array binding signal (z-score),[26],-0.398
same,glycan array binding signal (z-score),Gal(b1-4)GlcNAc(b1-2)Man,-0.334
same,glycan array binding signal (z-score),[27],1.1
same,glycan array binding signal (z-score),[28],3.3
same,glycan array binding signal (z-score),[29],3.18
same,glycan array binding signal (z-score),[30],3.77
same,glycan array binding signal (z-score),Gal6S(b1-4)Glc,-0.407
same,glycan array binding signal (z-score),[31],0.074
same,glycan array binding signal (z-score),GalNAc6S(b1-4)GlcNAc,-0.377
same,glycan array binding signal (z-score),[32],-0.414
same,glycan array binding signal (z-score),[33],-0.356
same,glycan array binding signal (z-score),[34],-0.324
same,glycan array binding signal (z-score),GlcNAc(b1-3)Fuc,-0.323
same,glycan array binding signal (z-score),[35],-0.279
same,glycan array binding signal (z-score),[36],-0.327
same,glycan array binding signal (z-score),[37],-0.382
same,glycan array binding signal (z-score),[38],-0.337
same,glycan array binding signal (z-score),[39],-0.348
same,glycan array binding signal (z-score),[40],-0.248
same,glycan array binding signal (z-score),[41],-0.386
same,glycan array binding signal (z-score),[42],-0.278
same,glycan array binding signal (z-score),[43],-0.418
same,glycan array binding signal (z-score),[44],-0.366

# From the supplement of paper PMC8728848
